Results published in PubChem BioAssay AID504834 (National Center for Advancing Translational Sciences (NCATS), 2011).
Hit rate of the full screen: of about 320,000 compounds, about 22,000 (6.9%) were called active. Another 27% or so got no clear call; they are omitted. The entries come from a sample that favours actives as a whole. A number with no mark means an inactive call. The call rests on the fitted dose curve; in most records, active means well fitted inhibition curve with a large enough effect; inconclusive means small, poorly fitted or top-dose-only effect, or another doubt; inactive means no such curve, though single readings can be large or run the other way.

test: Primary qHTS for delayed death inhibitors of the malarial parasite plastid, 96 hour incubation; conditions: P. falciparum luciferase reporter growth; series mostly up to 28.7 µM; activity change, negative = inhibition: at the top concentration
Source text: The goal of this screen is to discover new antimalarial compounds that act by inhibiting the development of the apicoplast in the malarial parasite Plasmodium falciparum. The biochemical processes that make this organelle essential for erythrocytic stage parasites are not well understood. However, antibiotics such as azithromycin and tetracycline, which target the apicoplast translational machinery, have a potent antimalarial effect.
We have developed a cell-based assay that measures parasite growth based on the expression of an integrated copy of a firefly luciferase reporter. To detect small molecules that cause this "delayed death" phenotype, erythrocytes infected with the luciferase-expressing parasites were incubated with compounds for either one or two generations, corresponding to 48 and 96 hours, respectively. Compounds that inhibit parasite growth in the second generation, but not the first, should be enriched in antimalarials that target the apicoplast. Growth inhibition is detected by a decrease in luciferase activity.
Assay Provider: David Fidock and Eric Ekland, Columbia University
Keywords: NIH Roadmap, MLPCN, MLI, MLSMR, qHTS, NCGC, qHTS, malaria, luciferase, viability
Four microliters of infected erythrocytes (2% hematocrit, 0.05% parasitemia final concentration) in culture medium were dispensed and the plates incubated for 96 hours at 37 C in 5% CO2. Two microliters of luciferase detection reagent was added and luminescence was detected by a ViewLux (PerkinElmer) reader.
On the % scale 0 is the no-effect control and ±100 the full control effect; potency means the concentration at half of the fitted maximal effect.

SMILES	Potency	activity change, negative = inhibition
CN(Cc1cnccn1)C(=O)c1cc(COc2cccc(C(F)(F)F)c2)on1		-9.17%
COc1ccc([C@H]2CC(=O)C=C(c3ccc(C)cc3)C2)cc1		-34.7%
CCCCCCn1cc(C(=O)O)c(=O)c2cc(F)c(N3CCCCC3)cc21		-5.73%
CCOC(=O)c1csc(NC(=O)c2ccc(S(=O)(=O)N3CCCC3)cc2)n1		5.07%
COc1ccc(S(=O)(=O)N2CCN(C(=S)NCC3CCCO3)CC2)cc1OC (configuration not stated)		-5.09%
Cc1cc(N2CCN(c3ccccc3)CC2)nc(N2CCOCC2)n1		-12%
Cn1cc(C(=O)c2ccc(Cl)cc2Cl)cc1C(=O)NN		-3.08%
COc1ccc(S(=O)(=O)NCC(=O)NCc2cc(=O)n(C)c(=O)n2C)cc1F		53.1%
CCC(C)Sc1nc(C)nc2c1c(=O)n(C)c(=O)n2C (configuration not stated)	10.4 µM (active)	
CCn1c(=O)c2cc(C(=O)Nc3cccc(C(C)=O)c3)sc2c2ccccc21		0.375%
O=C(CN1CCN(c2ccccn2)CC1)NC1CCCCC1		0%
Cc1ccc(-c2c[n+](CC(=O)Nc3ccccc3)c3n2CCC3)cc1	3.7 µM (active)	
CCCCN(C(=O)c1ccc(S(=O)(=O)N2CCOCC2)cc1)C1CCS(=O)(=O)C1 (configuration not stated)		22%
CCN(CC(=O)Nc1ccc(NC(C)=O)cc1)C(=O)C1CC(=O)N(Cc2ccc(C)cc2)C1 (configuration not stated)		-14.4%
CCOc1ccc(N(CC(=O)Nc2ccccc2F)S(=O)(=O)c2c(C)[nH]c(=O)[nH]c2=O)cc1		10.6%
Cc1ccc(NNC(=O)c2c(F)cccc2Cl)cc1Cl		34.9%
C=CCn1c(COc2ccccc2C)nnc1SCC(=O)O		57.5%
O=C(NCC(c1ccco1)N1CCc2ccccc2C1)c1ccccc1Cl (configuration not stated)		-4.98%
O=C(CSc1cccc[n+]1[O-])NCCCc1ccccc1		23.3%
O=C(COc1nsnc1N1CCOCC1)Nc1ccccc1Cl		0.158%
CCOC(=O)c1c(N)nn(C(=O)c2ccccc2)c1-c1ccccc1		-1.13%
Cn1c(=O)[nH]c(=O)c2c1nc(N1CCCCCC1)n2CC(=O)c1ccccc1		-12.3%

SMILES	Potency	activity change, negative = inhibition
Cc1nc(NC(=O)c2cccc(Cl)c2)sc1-c1csc(Nc2cccc(Cl)c2)n1	9.28 µM (active)	
O=C(CNC(=O)c1cccs1)N/N=C/c1cccc(Br)c1		38.7%
CCc1nnc(NC(=O)CSc2nc3c(c(=O)n2-c2ccccc2OC)SCC3)s1	8.28 µM (active)	
Cc1noc(/C=C/c2ccco2)c1S(=O)(=O)N1CCC(C(=O)N2CCc3ccccc32)CC1		-96.6%
O=C(c1cccnc1)N1CCN(S(=O)(=O)c2cccs2)CC1		9.61%
Cc1oc2c(c1C(=O)N1CCOCC1)C(=O)c1ccccc1C2=O	0.828 µM (active)	
c1ccc2cc(CCCc3cc4ccccc4cn3)ncc2c1		33.1%
CCCCNc1nc2c(c(=O)[nH]c(=O)n2C)n1CCOc1ccccc1		-22.4%
O=C1N=C(N2CCc3ccccc3C2)S/C1=C\c1ccc(O)cc1	11.7 µM (active)	
O=S(=O)(NC1CC1)c1ccc(F)c(F)c1		48.9%
CCCCN(CC)CCNC(=O)CCNC(=O)Cn1ccc2ccccc2c1=O		3.37%
Cc1cc(=O)n2nc(N3CCCC(C(=O)NCc4cccc(Cl)c4)C3)sc2n1 (configuration not stated)		-10.9%
O=CN1CCN(C(=O)c2ccc3c(c2)OCO3)CC1		-14%
O=c1c2ccccc2nc(-c2ccco2)n1-c1ccc(Br)cn1		15.4%
COc1cc(C(=O)NCC(c2ccco2)N2CCCC2)ccc1OCc1ccccc1 (configuration not stated)	2.62 µM (active)	
CC(=O)Nc1cccc(Nc2nc(-c3cccs3)nc3ccccc23)c1	9.28 µM (active)	
COc1ccc(C(=O)C2CCCN(Cc3cccn3-c3ccccn3)C2)c(C)c1 (configuration not stated)		-17.5%
C[C@H](NC(=O)C1CC(=O)N(c2ccc3c(c2)OCCO3)C1)C(=O)N1CCC(C(=O)O)CC1 (some centres not stated)		-9.53%
Cc1ccc(SCc2c(C(=O)N/N=C/C3CC=CCC3)nnn2-c2nonc2N)cc1 (configuration not stated)		3.06%
Cn1c(SCC(=O)Nc2ccc(Cl)cc2)nc(O)cc1=O		21.4%
CC1(C)CC(=O)CC2(C1)NCC(c1ccccc1Cl)c1c2[nH]c2ccccc12 (configuration not stated)	9.28 µM (active)	
CC/C=C/C(=O)N1CC2(CC(c3cccc(NC(=O)CC)c3)=NO2)C[C@H]1C(N)=O (some centres not stated)		-1.57%

SMILES	Potency	activity change, negative = inhibition
Cc1ccc(C)c(CN2CCC(CNC(=O)Nc3ccc(C)c(F)c3)CC2)c1		36.5%
CCOc1ccc(C(CC(=O)O)NC(=O)C23CC4CC(CC(C4)C2)C3)cc1OC (configuration not stated)		21.1%
Cn1c(=O)c2c(nc(NCc3ccccc3)n2CC(N)=O)n(C)c1=O		23.9%
O=C(c1ccc(S(=O)(=O)N2CCOCC2)cc1)N1CCN(c2ccccc2)CC1		-21.8%
O=C(/C=C/Nc1ccc(S(=O)(=O)Nc2cnc3ccccc3n2)cc1)c1cccnc1		17.8%
O=C(CCc1nnc2ccc(NCCCN3CCCC3=O)nn12)NCc1ccccc1Cl		-20.1%
CC(=O)NC(=O)c1ccccc1O	5.36 µM (active)	
Cc1ccc(N=Nc2c(C)[nH]n(-c3ccccc3)c2=O)cc1		1.36%
Cc1cc(=O)[nH]c(N/N=C/c2c(C)nn(-c3ccccc3Cl)c2Cl)n1	2.94 µM (active)	
COc1ccccc1C(=O)NNC(=O)CCN1C(=O)/C(=C\c2ccccc2)SC1=S		-14.8%
CCN(C(=O)CSc1nc(N)cc(=O)[nH]1)C1CCS(=O)(=O)C1 (configuration not stated)		18.9%
COc1ccc(-n2nc(C(=O)Nc3cc(OC)c(OC)c(OC)c3)c3ccccc3c2=O)c(OC)c1	8.28 µM (active)	
NS(=O)(=O)c1ccc(Nc2nc(-c3ccccc3)cs2)cc1		20.4%
COc1ccc(S(=O)(=O)Nc2ccccc2C(=O)N2CCCC2)cc1C		2.67%
O=C(c1ccc2c(c1)OCO2)N1CCOCC1		-7.41%
C=CCNc1scc(-c2ccccc2)[n+]1CC=C		4.04%
CC(C)c1nnc(NC(=O)COC(=O)/C=C/c2ccc([N+](=O)[O-])cc2)s1		49.2%
COc1cc(CN2CCC(C(N)=O)CC2)ccc1OCc1ccccc1		60%
Cc1nn(CC(=O)NC2CCCCC2)c(=O)c2cccn12		-14.8%
CC1CCN(C(=O)/C(=C\c2ccccc2F)NC(=O)c2ccccc2)CC1		27.9%
NC1=C([N+](=O)[O-])C(c2ccccc2)C2=C(CCCC2=O)O1 (configuration not stated)		0.515%
Cc1ccc(-c2csc(SCC(=O)Nc3cc(C)on3)n2)cc1		-16.1%

SMILES	Potency	activity change, negative = inhibition
CC(Sc1nnc(-c2ccccc2F)n1C1CC1)C(N)=O (configuration not stated)		-6.75%
C[N+](C)(CCCCCC[N+](C)(C)CCCN1C(=O)c2cccc3cccc(c23)C1=O)CCCN1C(=O)c2cccc3cccc(c23)C1=O	0.233 µM (active)	
CC1(C)c2[nH]c3ccccc3c2C[C@H]2C(=O)N(N)CC(=O)N21		24.9%
O=C(NCC(=O)N1CCN(c2ccccc2O)CC1)c1ccc2ccccc2c1	6.57 µM (active)	
CCn1c(C(O)c2cc(OC)ccc2OC)nc2ccccc21 (configuration not stated)	9.28 µM (active)	
Cc1ccc(-n2c(C)cc(/C=N/Nc3ccc([N+](=O)[O-])cn3)c2C)c(C)c1	10.4 µM (active)	
Cc1ccc(NC(=O)CCN2CCc3ccccc3C2)cc1		-12.6%
CC1(c2ccc3ccccc3c2)NC(=O)N(CC(N)=O)C1=O (configuration not stated)		22%
COc1ccc(CCC(C)N2CCc3ccccc3C2)cc1 (configuration not stated)		1.99%
COc1ccc(Cl)cc1C(=O)NNC(=S)NC1CCCC1		35%
O=C(NCCSc1ncc(-c2ccccc2)[nH]1)c1ccco1		15%
Cc1ccc(NC(=O)C2CCCN(S(=O)(=O)c3c(C)noc3C)C2)c(C)c1 (configuration not stated)		-0.795%
CC(=O)c1ccc(S(=O)(=O)Nc2ccc(C(=O)NCC(c3ccccc3)N(C)C)cc2)cc1 (configuration not stated)		-1.6%
COc1ccc(C2CC(c3cccs3)=NN2c2ccccc2)cc1 (configuration not stated)		21.7%
COc1ccc(-c2cc(C(F)(F)F)nc(NCc3cccnc3)n2)cc1	13.1 µM (active)	
CCOC(=O)c1[nH]cnc1C(=O)Nc1ccccc1C		-23.1%
CC1=NN(C(=O)CCc2ccccc2O)C(O)(C(F)(F)F)C1 (configuration not stated)		-3.05%
CCCC(C(=O)NCc1ccco1)N(C(=O)CNS(=O)(=O)c1ccccc1)C1CCCC1 (configuration not stated)	10.4 µM (active)	
CCCCC1(C(=O)OCC)NC(c2ccc(O)cc2)C2C(=O)N(c3ccccc3)C(=O)C21 (configuration not stated)		34.6%
Cc1csc(=O)n1CC(=O)OCC(=O)N(CC(C)C)c1c(N)n(Cc2ccccc2)c(=O)[nH]c1=O		22.2%
CC(=O)N1c2ccc(S(=O)(=O)N3CCCC(C(=O)Nc4cccc(Cl)c4)C3)cc2CC1C (configuration not stated)		-15.3%
O=C(Nc1ccccc1N1CCOCC1)c1ccncc1		0.269%

SMILES	Potency	activity change, negative = inhibition
Clc1ccc2c(c1)C1=C(C(c3ccncc3)O2)C(c2ccc(Br)cc2)n2ncnc2N1 (configuration not stated)	3.29 µM (active)	
CC(C)Nc1nnc(SCC(=O)c2c[nH]c3ccccc23)s1	10.4 µM (active)	
CCCCn1c(N)c(N(CCOC)C(=O)c2cccc(OCc3ccccc3)c2)c(=O)[nH]c1=O		-15.2%
c1ccc(-c2cc(N3CCCCC3)c3ccccc3n2)cc1	9.28 µM (active)	
C=CCCN(Cc1ccccc1)S(=O)(=O)c1ccccc1Br		6.87%
CS(=O)(=O)N1CCc2cc(C(=O)Nc3ccccc3Br)ccc21		36.8%
Nc1ccc(-c2nnc(-c3ccc(-c4ccccc4)cc3)o2)cc1		69.9%
NC(=O)c1ccc(-c2csnn2)cc1		19%
O=C(CCCN1C(=O)/C(=C/c2ccccc2)SC1=S)Nc1ccc(O)cc1		-3.08% [at 5.75 µM]
O=C(O)C1CC=CCC1C(=O)Nc1ccccc1C(=O)N1CCN(c2ccccc2)CC1 (configuration not stated)		-3.07%
Cc1ccc(CCN2CC(C(=O)NCCc3ccccc3)CC2=O)cc1 (configuration not stated)		68.2%
COc1cccc(N(C(=O)c2snc(C(N)=O)c2N)C(C(=O)NCC2CCCO2)c2c[nH]c3ccccc23)c1 (configuration not stated)		-7.17%
Cc1ccccc1C(OCC(O)CN1CCCCC1CCO)c1ccccc1 (configuration not stated)		144%
Cc1ccc(S(=O)(=O)N2CCC(C(=O)NCC3CCCO3)CC2)cc1 (configuration not stated)		-25.5%
COc1cccc2[nH]c(C(=O)NCCc3ccccc3)cc12		30.1%
CCC(C)n1[nH]c(=O)c2c(C)cc(C)nc21 (configuration not stated)		4.88%
COc1ccc(C(=O)Nc2c(Cl)cc(Cl)cc2C(=O)N2CCC(C)CC2)cc1	13.1 µM (active)	
CCCNC(=O)c1cnc(-c2ccccc2)nc1-c1ccccc1		17.4%
COCCNC(=O)c1ccc(Cn2c(SCC(=O)NCC3CCCO3)nc3ccc(Br)cc3c2=O)cc1 (configuration not stated)		-0.164%
